# Out of some 1,300 compounds screened, about 40 (3%) were called active. A selection follows. Unmarked numbers belong to inactive results.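 The calls were made as follows: active = inhibition above that campaign's mean inhibition plus 3 SD (cut at about 0.46% in these data); inactive = the rest.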
# Target: Beta-lactamase TEM (Escherichia coli) (UniProt P62593)
# Assay: TEM-1 serine beta-lactamase inhibitors, counter-screen for VIM-2 inhibitor project, biochemical, epi-absorbance, HTS (AID 1866);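 also: 0% = TEM-1 with DMSO and 100% = TEM-1 with 100 µM potassium clavulanate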
# Conditions: Purified TEM-1, nitrocefin hydrolysis, epi-absorbance fluorescence; at 5.6 µM; stronger effect = higher value
# Sequence of Beta-lactamase TEM (Escherichia coli) (P62593 whole entry, looked up): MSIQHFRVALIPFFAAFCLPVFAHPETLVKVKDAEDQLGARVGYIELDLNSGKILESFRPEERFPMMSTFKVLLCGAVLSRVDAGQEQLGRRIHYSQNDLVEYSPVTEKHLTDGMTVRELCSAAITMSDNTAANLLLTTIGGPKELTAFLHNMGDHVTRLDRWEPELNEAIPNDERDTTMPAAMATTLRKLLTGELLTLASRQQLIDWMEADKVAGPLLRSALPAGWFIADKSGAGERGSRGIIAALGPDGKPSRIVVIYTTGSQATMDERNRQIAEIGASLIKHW
row,SMILES,inhibition [%]
1,COc1ccc(CCn2c(=N)c(C(=O)NCC3CCCO3)cc3c(=O)n4cccc(C)c4nc32)cc1OC (configuration not stated),-5.02
2,Cc1nc2ccccc2c2oc(C(=O)NCCCN3CCC(C)CC3)cc12,-6.75
3,CNC(=O)c1ccsc1NC(=O)c1ccc(S(=O)(=O)N2CCOCC2)cc1,-7.75
4,Fc1ccc(-c2ccc(CNCc3ccccn3)o2)cc1Cl,-5.72
5,CCN(CC)c1ccc2cc(C(N)=O)/c(=N\NC(=O)c3ccncc3)oc2c1,-8.43
6,O=C(COc1cc2oc(=O)c3c(c2cc1Cl)CCC3)NCCCN1CCOCC1,-0.53
7,CCN1CCN(CCNC(=O)c2ccc3c(c2)NC(=O)/C(=C\c2ccc(OC)c(OC)c2)S3)CC1,-9.31
8,COc1ccc(-c2nn3c(-c4ccccc4)nnc3s2)cc1OC,-11.4
9,CCOC(=O)N1CCN(C(=O)C2CCN(c3ncnc4c3sc3cccc(F)c34)CC2)CC1,-5.6
10,CCN(CC)CCOc1ccc2c(c1)C(=NNC(=O)c1ccccn1)c1cc(OCCN(CC)CC)ccc1-2,-8.91
11,COc1ccc(Nc2cc(C)nc(-n3nc(C)cc3C)n2)cc1,-7.46
12,NC(=O)C1CCN(C(=O)COc2ccc3c4c(c(=O)oc3c2)CCC4)CC1,-5.63
13,Cn1c(-c2sccc2OCc2cccc(C(F)(F)F)c2)n[nH]c1=S,-7.73
14,CCOc1cc(/C=C2\SC(N3CCCCC3)=NC2=O)ccc1O,-8.67
15,COC(=O)c1c(NC(=O)c2ccc(S(=O)(=O)N3CCOCC3)cc2)sc2c1CCN(C(C)C)C2,-6.47
16,Cc1ccc(Cl)cc1-c1ccc(/C=N/n2cnnc2)o1,-6.18
17,CCN1CCCC1CNC(=O)c1cc2c(=O)n(C)c3ccccc3c2n1C (configuration not stated),-6.31
18,COc1ccc(Cc2nnc(NS(=O)(=O)Cc3ccccc3)s2)cc1,-3.28
19,Cc1cc(NCc2ccco2)n2c(nc3ccccc32)c1C#N,-6.6
20,CC(=O)c1ccc(-c2ccc(Cn3c(C)nc4cc(N)c(C)nc43)cc2)cc1,-6.56
21,CC(NS(=O)(=O)c1ccccc1)c1n[nH]c(=S)n1-c1ccccc1 (configuration not stated),-5.56
22,O=C1Nc2cc(C(=O)N3CCC(N4CCCCC4)CC3)ccc2S/C1=C\c1ccccc1,-5.79
23,CCc1cc(=O)oc2cc(C)cc(OCC(=O)N3CCC[C@@H]3C(=O)O)c12,-5.9
24,O=C(NC(=S)Nc1ccccc1C(=O)O)c1ccc(-c2ccc(Br)cc2)o1,-8.31
25,CN(C)CCNc1ccc(-c2n[nH]c(=O)c3ccccc23)cc1[N+](=O)[O-],-7.17
26,Cc1cc(-c2ccc(/C=N/n3cnnc3)o2)c([N+](=O)[O-])cc1C,-5.24

row,SMILES,inhibition [%]
1,C=CCn1c(-c2ccccc2OCC)n[nH]c1=S,-3.6
2,CC(C)(C)CC(=O)Nc1nnc(SCC(=O)NCc2cccs2)s1,-5.92
3,CCOc1cc(/C=C2\SC(N3CCCC(C)C3)=NC2=O)ccc1O (configuration not stated),-1.56
4,O=c1[nH]c(-c2ccccc2)c(-c2ccccc2)[nH]1,-4.67
5,COc1nc(N=C(N)N)nc2c(C)cccc12,-4.69
6,CN1CCN(c2ccc(NC(=O)c3ccc4c(c3)[nH]c(=O)n4Cc3ccc(F)cc3)cc2)CC1,-7.55
7,CC1CCCC(C)N1CCCNC(=O)c1cc2c(=O)n(C)c3ccccc3c2n1C (configuration not stated),-6.6
8,Cn1c2ccccc2c(=O)c2c(O)cccc21,-0.94
9,CCCc1ccc(OCCNC(=O)c2ccco2)cc1,-6.4
10,COC(=O)c1ccc(-c2noc(CN(Cc3ccccn3)CC3CCCO3)n2)cc1 (configuration not stated),-7.22
11,COc1cc(/C=N/Nc2nn3cnnc3c3ccccc23)cc(OC)c1OC,-3.82
12,COc1cc(NC(=O)C2=C(C)OCCS2)c(Cl)cc1C(=O)NCCN1CCN(C)CC1,-9.7
13,Nc1nnc2c(C(F)(F)F)nc3ccccc3n12,-1.12
14,Cc1cc(C)c2nc3nc(C)cc(C)c3c(N)c2c1,-4.56
15,CCC1CCCCN1CCCNC(=O)c1cc2c(Cl)nc3ccccc3c2s1 (configuration not stated),-6.12
16,Clc1cc(-c2ccc(/C=N/n3cnnc3)o2)ccc1Br,-5.72
17,CCN1CCN(C(=O)Cn2nc(C)n3c(cc4c(OC)cccc43)c2=O)CC1,-7.04
18,Cn1c(=O)c2c(nc(N3CCOCC3)n2CCNC2=NCCC2)n(C)c1=O,-4.49
19,COc1ccc(/C=N/N(C)C2=NS(=O)(=O)c3ccccc32)cc1OC,-6.76
20,COc1cc(-c2nn3c(-c4cccc(C)c4)nnc3s2)cc(OC)c1OC,-6.23
21,Cc1cccn2c(=O)c(C=O)c(Nc3ccc(S(N)(=O)=O)cc3)nc12,-4.52
22,O=C(NCCCN1CCOCC1)c1cnn2c(-c3ccccc3)cc(-c3ccccc3)nc12,-5.7
23,CCOCCCNc1c(CC)c(C)c(C#N)c2nc3ccccc3n12,-5.82
24,Cc1ccc2nc(C)c3c(c2c1)N(c1ccccc1)CC3,-5.53
25,Nc1cccc2c1C(=O)N(Cc1nnc(-c3ccccc3Br)o1)C2=O,-0.93
26,Cc1cc([N+](=O)[O-])c(-c2ccc(/C=N/n3cnnc3)o2)cc1Cl,-6.25

# Source: PubChem BioAssay AID1866 (The Scripps Research Institute Molecular Screening Center, 2009)
